Sm TGR block = qHTS Assay for the Inhibitors of Schistosoma Mansoni Peroxiredoxins | purified TGR, DTNB reduction, TNB absorbance 405 nm | 3% of 360,000 active | Schistosoma mansoni thioredoxin glutathione reductase (TGR), Q962Y6 | Potency, µM (titrated, usually from 114 µM), actives largely listed as inhibitors; further: nearly all actives have a fitted effect of over 60% in size
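TGR 20 nM + NADPH 100 uM (dispensed conc.), cpd preinc 15 min RT; start with NADPH (500 uM addition) then DTNB (15 mM addition). Kinetic TNB absorbance, 405 nm filter. Four-parameter Hill fit across titration.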
RE007 growth inh = qHTS Assay for Inhibitors of the HIV-1 protein Vpr; AID 651644, 2012; S. pombe RE007 Vpr strain, BacTiter-Glo ATP luminescence, 24 h; Potency, µM (top dose mostly 92.2 µM), usual class: inhibitors; 0.21% of 360,000 active; active means well fitted falling curve with a large enough effect; inconclusive means small, poorly fitted or top-dose-only effect; inactive means no such curve, though single readings can be large or run the other way; further: nearly all actives have a fitted effect of over 50% in size
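Fission yeast strain RE007, carrying one chromosomally integrated HIV-1 vpr copy, was seeded at OD 0.01 in PMG+AL medium with 23 nL pinned compound. After 24 h at 30 °C and 99% humidity, viability was read by BacTiter-Glo luminescence.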
Tb PYK inh = qHTS of Trypanosoma Brucei Inhibitors | pyruvate kinase (Trypanosoma brucei), Q57TT1 | TbPYK enzyme, Kinase-Glo Plus ATP luminescence, 45 min | Potency, µM (highest dose often 76.8 µM), hits mostly inhibitors | 0.12% of 410,000 active | AID 624173, 2012; further: nearly all actives have a fitted effect of over 50% in size
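Glycolytic pyruvate kinase of T. brucei was incubated with substrate, test compound and 130 uM ADP for 45 minutes at room temperature. Luminescent Kinase-Glo Plus signal was measured after 10 minutes.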
NS1 inh = qHTS Assay for Inhibitors of Influenza NS1 Protein Function | 0.4% of 270,000 active | Potency, µM (titrated, usually from 46.1 µM); calls by dose curve; further: actives are rising curves; nearly all actives have a fitted effect of over 50% in size
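Compounds were scored for reversing the slow growth caused by influenza A NS1 in S. cerevisiae, measured by optical density at 600 nm. Assay medium contained 2% galactose at pH 6.0; NS1-free yeast of the same strain were the positive control.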
LmPK inhibitor = qHTS Assay for Inhibitors of Leishmania Mexicana Pyruvate Kinase (LmPK). Q27686. purified LmPK, Kinase-Glo ATP luminescence, 1 h. Potency, µM (doses to about 57.5 µM), actives largely listed as inhibitors. 0.37% of 290,000 active. AID 1721, 2009
Target sequence (Q27686 whole entry, looked up): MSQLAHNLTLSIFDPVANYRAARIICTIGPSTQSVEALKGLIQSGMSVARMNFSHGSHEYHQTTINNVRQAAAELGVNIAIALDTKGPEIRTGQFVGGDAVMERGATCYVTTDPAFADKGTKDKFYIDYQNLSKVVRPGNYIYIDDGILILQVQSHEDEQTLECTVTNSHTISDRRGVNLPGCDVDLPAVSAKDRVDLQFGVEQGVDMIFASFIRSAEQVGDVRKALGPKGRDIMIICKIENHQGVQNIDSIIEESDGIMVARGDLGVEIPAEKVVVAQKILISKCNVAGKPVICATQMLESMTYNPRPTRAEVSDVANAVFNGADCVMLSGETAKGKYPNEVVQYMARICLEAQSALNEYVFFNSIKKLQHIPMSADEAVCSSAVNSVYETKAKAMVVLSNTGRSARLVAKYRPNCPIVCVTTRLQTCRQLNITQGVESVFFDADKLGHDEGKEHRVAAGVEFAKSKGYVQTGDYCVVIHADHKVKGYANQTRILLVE
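Purified LmPK (0.1 nM) with 0.5 mM PEP and 0.1 mM ADP in imidazole buffer pH 7.2 with MgCl2/KCl, 1 h at room temperature. ATP formed was read by luciferase luminescence and normalized to no-enzyme and uninhibited controls.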
FBPA Giardia inh = qHTS Assay for Inhibitors of Fructose-1,6-bisphosphate Aldolase from Giardia Lamblia; purified Giardia FBPA; A8B2U2; AID 2451, 2010; Potency, µM (highest dose often 59.6 µM), hits mostly inhibitors; 0.71% of 290,000 active; further: nearly all actives have a fitted effect of over 55% in size
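40 nM FBPA preincubated 10 min at RT with compound (up to 57.5 uM final), then substrate plus GAPDH/TPI/NAD/arsenate coupling and diaphorase/resazurin added. Fluorescence read after 20 min at RT, 525/598 nm.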
Numbers stand for hits; ! = a repeat was not active; [ ] = remark or other dose. Most compounds without a hit are left out; they make up all but 3.5% or so of the library. Unless noted, the call rests on the fitted dose curve; in most records, active means well fitted curve in the direction sought with a large enough effect; inconclusive means small, poorly fitted or top-dose-only effect, or another doubt; inactive means no such curve, though single readings can be large; an effect the other way counts as inactive or inconclusive.

Results for COC(=O)c1ccc(NC(=O)CC2C(=O)N(c3cccc(C)c3)C(=O)N2Cc2ccco2)cc1 (stereo not drawn) ?
Sm TGR block: inactive; Tb PYK inh: inactive

Results for CC1Cc2ccccc2N1C(=S)Nc1cccc(S(=O)(=O)N(C)C)c1 (stereo not drawn) ?
Sm TGR block: 50.1µM; RE007 growth inh: inactive; Tb PYK inh: inactive; NS1 inh: inactive; LmPK inhibitor: inactive; FBPA Giardia inh: inactive

What do the screens show for `COc1ccccc1NC(=O)c1oc2ccccc2c1NC(=O)c1c(F)cccc1F`?
Sm TGR block: inactive; Tb PYK inh: inactive

What do the screens show for `CCc1ccc(NC(=O)CSc2nc(=O)n(Cc3ccncc3)c3c2CCC3)cc1`?
Sm TGR block: inactive; Tb PYK inh: inactive

What do the screens show for `O=C(O)COc1ccccc1C(Nc1ccccn1)c1cc(Cl)c2cccnc2c1O` (stereo not drawn)?
Sm TGR block: 0.4µM; RE007 growth inh: inactive; Tb PYK inh: inactive; NS1 inh: inactive; LmPK inhibitor: inactive; FBPA Giardia inh: inconclusive

How did CCOC(=O)C1CCN(C(c2ccc(C)cc2)c2c(O)cc(C)n(CCOC)c2=O)CC1 (stereo not drawn) do in these assays?
Sm TGR block: 7.94µM; Tb PYK inh: inactive

What do the screens show for `COc1ccc(N2C3=C(CC4=C2CCCC4=O)C(=O)CCC3)cc1`?
Sm TGR block: 39.8µM; RE007 growth inh: inactive; Tb PYK inh: inconclusive; NS1 inh: inactive; LmPK inhibitor: inactive; FBPA Giardia inh: inactive

What do the screens show for `Oc1ccc(CN2CCN(c3ccccc3)CC2)c2cccnc12`?
Sm TGR block: 1.41µM; RE007 growth inh: inactive; Tb PYK inh: inactive; NS1 inh: inactive; LmPK inhibitor: inactive; FBPA Giardia inh: inactive

Results for CCCCN(C)C(=O)Cn1c(SCC(=O)Nc2ccc(C)c(C)c2)nc2ccccc21 ?
Sm TGR block: inactive; Tb PYK inh: inactive

How did COc1ccc(CNC(=O)CCc2c(C)nn(-c3ccc(N4CCOCC4)nn3)c2C)cc1 do in these assays?
Sm TGR block: inactive; Tb PYK inh: inactive

What do the screens show for `Clc1cccc(-c2ccc(CNCCSc3nnnn3-c3ccccc3)o2)c1`?
Sm TGR block: inactive; Tb PYK inh: inactive

Results for CC(=NCc1ccco1)c1c(O)n(Cc2ccccc2)c(=O)[nH]c1=O ?
Sm TGR block: 35µM; RE007 growth inh: inactive; Tb PYK inh: inactive; NS1 inh: inactive; LmPK inhibitor: inactive; FBPA Giardia inh: inactive

Results for COc1ccc(-c2noc(-c3cccnc3NCc3ccco3)n2)cc1 ?
Sm TGR block: inactive; Tb PYK inh: inactive

Results for COc1ccc(-c2c(C)nn3c4c(cnc23)C(=O)CC(c2ccccc2)C4)cc1 (stereo not drawn) ?
Sm TGR block: inactive; Tb PYK inh: inactive

How did CCCCc1ccc(/C=C2\C(=O)c3ccccc3C(O)=C2C(=O)OCC)cc1 do in these assays?
Sm TGR block: 11µM; NS1 inh: inactive; LmPK inhibitor: inactive; FBPA Giardia inh: inconclusive

Results for NC(=O)C1(N2CCCCC2)CCN(C2CC(=O)N(Cc3cccs3)C2=O)CC1 (stereo not drawn) ?
Sm TGR block: 50µM; RE007 growth inh: inactive; Tb PYK inh: inactive; NS1 inh: inactive; LmPK inhibitor: inactive; FBPA Giardia inh: inactive

Results for O=C1C(=O)N(CCN2CCOCC2)C(c2ccccn2)/C1=C(/O)c1ccc(F)cc1 (stereo not drawn) ?
Sm TGR block: 28µM; RE007 growth inh: inactive; Tb PYK inh: inconclusive; NS1 inh: inactive; LmPK inhibitor: inactive; FBPA Giardia inh: inconclusive

How did Cc1cccc(NC(=O)/C(=C\c2ccco2)NC(=O)c2cccs2)c1 do in these assays?
Sm TGR block: 50.1µM; RE007 growth inh: inactive; Tb PYK inh: inactive; NS1 inh: inactive; LmPK inhibitor: inactive; FBPA Giardia inh: inactive

Results for Cc1ccc(-c2onc3ccc(C4(C)OCCO4)cc23)cc1 ?
Sm TGR block: inactive; RE007 growth inh: inactive; Tb PYK inh: inactive; NS1 inh: inactive; LmPK inhibitor: inactive; FBPA Giardia inh: inactive

How did CC(C)[C@H](CN(N=O)[C@@H](Cc1ccccc1)CN(C)N=O)N(CCc1ccccc1)N=O do in these assays?
Sm TGR block: inactive; RE007 growth inh: inactive; Tb PYK inh: inactive; NS1 inh: inactive; LmPK inhibitor: inactive; FBPA Giardia inh: inactive

Screens deposited in PubChem by National Center for Advancing Translational Sciences (NCATS).
